Hits are enriched below; roughly 2.9% of the tested compounds scored in any of these assays.
ADAM17 inh = inhibits human ADAM17; inhibition, % at 6.95 µM; 370,000 tested, 0.83% active; P78536; recombinant ADAM17, EDANS/DABCYL FRET peptide cleavage;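 active means inhibition above the mean of compounds lying between control limits plus 3 SD, set per campaign, cut at about 8.5% in these data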
PLCb3 inh = PLC-beta3 (human) inhibition, primary screen. AID 720704. inhibition, % at 12.2 µM. Q01970. Purified PLC-beta3, fluorogenic substrate, fluorescence. 370,000 tested, 0.18% active; in the data active means inhibition above about 11%
KLK7 zymogen act = activates the human kallikrein-7 zymogen; 370,000 tested, 0.9% active; activation, % at 7 µM; purified proKLK7, EDANS-DABCYL substrate fluorescence; 100% is mature enzyme control, 0% vehicle;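 active means activation above the mean of all tested compounds plus 3 SD, computed per campaign excluding outliers beyond control limits, cut at about 13% in these data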
Target sequence (P49862 whole entry, looked up): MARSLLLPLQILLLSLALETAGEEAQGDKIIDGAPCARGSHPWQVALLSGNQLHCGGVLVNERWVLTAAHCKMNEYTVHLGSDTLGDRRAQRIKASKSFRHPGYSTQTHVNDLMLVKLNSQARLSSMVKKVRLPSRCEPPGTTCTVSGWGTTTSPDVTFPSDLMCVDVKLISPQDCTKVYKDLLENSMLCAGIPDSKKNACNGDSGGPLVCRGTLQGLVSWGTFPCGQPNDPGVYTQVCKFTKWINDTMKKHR
ADAM10 inh = ADAM10 inhibition, QFRET primary screen; O14672; recombinant ADAM10, EDANS/DABCYL FRET peptide cleavage, 3 h; inhibition, % at 7 µM; 370,000 tested, 0.62% active; AID 720582;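 active means inhibition above a per-campaign cutoff equal to the mean of compounds falling between control-based bounds plus 3 SD, cut at about 20% in these data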
PLC-gamma1 inh = inhibitors of human phospholipase C gamma1; purified PLC-gamma1, fluorogenic substrate, fluorescence; 370,000 tested, 0.84% active; P19174; inhibition, % at 12.2 µM
PLCgamma1 ctr = counter-screen for PLC-beta3 inhibitors: inhibitors of human PLC-gamma1 | inhibition, % at 12.3 µM | AID 743258 | 3,300 tested, 3.1% active | purified PLC-gamma1, fluorogenic substrate, fluorescence | shares compounds with PLC-gamma1 inh
PLCbeta3 conf = human PLC-beta3 inhibition, confirmation; 3,300 tested, 1% active; inhibition, % at 12.3 µM; AID 743261; shares compounds with PLC-gamma1 inh; purified PLC-beta3, fluorogenic substrate fluorescence; in the data active means inhibition above about 11%
Large screens that a line does not name were inactive (follow-up assays come after a bar, where shown). Unless noted, no stated cut-off is given here; in the data, active means inhibition above about 9.5%; inactive means the rest.

CC(=O)c1c(C)nc2ccc([N+](=O)[O-])cc2c1-c1ccccc1	PLC-gamma1 inh 14 | PLCgamma1 ctr inactive | PLCbeta3 conf inactive
Cc1ccccc1NC(=O)N1CCCC(c2nc(-c3ccc(C(C)C)cc3)no2)C1 (stereo unspecified)	PLC-gamma1 inh 10.1 | PLCgamma1 ctr inactive | PLCbeta3 conf inactive
C#CCOc1ccc(C2C3=C(CC(C)(C)CC3=O)N(CC(=O)O)C3=C2C(=O)CC(C)(C)C3)cc1OC	none
CCOC(=O)C1(CCOc2ccccc2)CCN(Cc2ccc(OC)c(O)c2)CC1	PLC-gamma1 inh 10 | PLCgamma1 ctr inactive | PLCbeta3 conf inactive
O=C(O)c1cccc(Nc2nc(-c3ccc([N+](=O)[O-])cc3)nc3ccccc23)c1	none
CCOC(=O)c1c(C)[nH]c(C(=O)COC(=O)c2oc3ccccc3c2C)c1C	PLC-gamma1 inh 10.4 | PLCgamma1 ctr inactive | PLCbeta3 conf inactive
O=C(CSc1nnnn1-c1ccccc1)Nc1ncc2c(n1)CC(c1ccccc1)CC2=O (stereo unspecified)	none
COc1ccc(-n2c(N)c(Br)c(=O)[nH]c2=O)cc1	PLC-gamma1 inh 11 | PLCgamma1 ctr inactive | PLCbeta3 conf inactive
N#C/C(=N\Nc1ccccc1F)C(=N)N1CCCCC1	none
COc1ccc(C2=Nn3c(nnc3-c3ccccc3F)SC2)cc1OC1CCOC1 (stereo unspecified)	none
CC1CCN(C(=S)Nc2ccc(SC(F)F)cc2)CC1	PLC-gamma1 inh 11 | PLCgamma1 ctr inactive | PLCbeta3 conf inactive
Cc1ccc(O)c(C(=O)c2cnc3c(c2)COc2ccccc2-3)c1	PLC-gamma1 inh 14 | PLCgamma1 ctr inactive | PLCbeta3 conf inactive
CCNc1nc(NCC)n2c(SCC(=O)Nc3ccc(C)cc3Br)nnc2n1	none
CCOc1ccc(N2C(=O)/C(=C/c3cccs3)N(C)C2=S)cc1	none
O=[N+]([O-])c1cccc2ccc(/C=C/c3cccc(Br)c3)nc12	PLCb3 inh 11.1 | PLCgamma1 ctr inactive | PLCbeta3 conf inactive
Cc1cc(N)n(-c2ccc([N+](=O)[O-])cc2)n1	PLC-gamma1 inh 11.7 | PLCgamma1 ctr inactive | PLCbeta3 conf inactive
O=C(c1cc(C2CC2)nn1-c1ccccc1)N1CCN(c2ccccn2)CC1	none
CC(C)c1c(C(=O)N/N=C/c2c[nH]c3ccccc23)nnn1-c1nonc1N	none
CCN(CC)c1nc(N2CCN(CCO)CC2)nc2ccccc12	none
CCOC(=O)c1oc2ccccc2c1COC(=O)C(C)NC(=O)c1ccco1 (stereo unspecified)	PLC-gamma1 inh 10.5 | PLCgamma1 ctr inactive | PLCbeta3 conf inactive
COC(=O)c1ccc(C(=O)OC)c(NC(=S)N2CC(C)CC(C)C2)c1 (stereo unspecified)	none
CCOC(=O)c1c(C)[nH]c(C(=O)CN2C(=O)NC3(CCCC3)C2=O)c1C	PLC-gamma1 inh 13 | PLCgamma1 ctr inactive | PLCbeta3 conf inactive
COc1cc(S(=O)(=O)N2CCCCC2)ccc1NC(=O)c1ccccc1Cl	none
CC1Cc2ccccc2N1C(=O)Cn1cc([N+](=O)[O-])cn1 (stereo unspecified)	PLCb3 inh 13 | PLCgamma1 ctr inactive | PLCbeta3 conf inactive
C=C(C)C(=O)Nc1cccc(C2=NOC3(C2)C[C@@H](C(N)=O)N(C(=O)c2cc([N+](=O)[O-])cc([N+](=O)[O-])c2C)C3)c1 (stereo partly specified)	PLC-gamma1 inh 10 | PLCgamma1 ctr inactive | PLCbeta3 conf inactive
COC(=O)[C@]12C[C@H](CC(=O)NCc3cccc4ccccc34)C(=O)N(Cc3cccc4ccccc34)C1=C[C@H](COCc1ccccc1)O[C@@H]2C	none
CC(=O)N1CCN(C(=O)c2ccc(Oc3ccccc3)cc2)CC1	none
COC(=O)CSc1nnc2n(-c3ccc(OC)cc3)c(=O)c3c4c(sc3n12)CCCCC4	PLC-gamma1 inh 10 | PLCgamma1 ctr inactive | PLCbeta3 conf inactive
Cn1nc(-c2ccc(Cl)cc2)cc1NC(=O)CCCC(=O)O	none
O=C(COC(=O)c1cc(S(=O)(=O)N2CCCC2)ccc1O)Nc1ccc(SC(F)F)cc1	none
COC(=O)[C@]12CCCCC=C1N(Cc1ccc(Cl)cc1Cl)C(=O)[C@H](CC(=O)N1CCC(c3ccccc3)CC1)C2	PLC-gamma1 inh 12 | PLCgamma1 ctr inactive | PLCbeta3 conf inactive
COc1ccccc1CNC(=O)COC(=O)Cn1cnc2c1c(=O)n(C)c(=O)n2C	PLCb3 inh 11 | PLCgamma1 ctr inactive | PLCbeta3 conf inactive
CCOC(=O)CNC(=O)C1(NC(=O)CNC(=O)OCc2ccccc2)CCCC1	PLC-gamma1 inh 10.2 | PLCgamma1 ctr inactive | PLCbeta3 conf inactive
Cc1cc(C(=O)N/N=C/c2cccc([N+](=O)[O-])c2O)n[nH]1	none
Cc1csc2c(NCCCN3CCOCC3)ncnc12	PLC-gamma1 inh 13 | PLCgamma1 ctr inactive | PLCbeta3 conf inactive
O=C(CSc1nnc(-c2ccccc2Br)o1)Nc1nncs1	PLCb3 inh 11 | PLCgamma1 ctr inactive | PLCbeta3 conf inactive
Cc1noc(C)c1S(=O)(=O)NC1CCN(Cc2ccccc2)CC1	none
COc1ccc(C(=O)Nc2ccccc2C(=O)Nc2ccccc2)cc1	none
CS(=O)(=O)c1nncn1-c1ccccc1	none
O=C(CSc1nnc(Cc2ccccc2)o1)NCc1ccco1	none
COc1ccc2c(=O)c3ccccc3oc2c1	none
CN1CC(c2ccccn2)C2(SC(=S)N(Cc3ccccc3)C2=O)C12C(=O)Nc1ccccc12 (stereo unspecified)	none
COc1ccccc1NC(=O)c1ccccc1Oc1ccccc1	none
COc1ccc(CNS(=O)(=O)c2cc(Cl)ccc2N2CC[C@@H](O)C2)cc1	none
COc1ccccc1CN(C)CC(=O)Nc1cccc(S(=O)(=O)N2CCCCC2)c1	none
Cc1[nH]n(-c2cccc3ccccc23)c(=O)c1C=Nc1ccc2[nH]c(=O)[nH]c2c1	none
O=C(O)c1ccc2c(c1Nc1ccccc1)C(=O)c1ccccc1C2=O	PLC-gamma1 inh 10.1 | PLCgamma1 ctr inactive | PLCbeta3 conf inactive
CCN(CC(=O)Nc1cccc(F)c1)CC(=O)Nc1ccccc1OC	PLC-gamma1 inh 9.8 | PLCgamma1 ctr inactive | PLCbeta3 conf inactive
O=C(Nc1ccc(Cl)cc1F)c1cc(S(=O)(=O)N2CCCCC2)ccc1F	PLC-gamma1 inh 12.1 | PLCgamma1 ctr inactive | PLCbeta3 conf inactive
CC(C)c1ccc(S(=O)(=O)N2CCN(C(=O)C3CC3C)CC2)cc1 (stereo unspecified)	none
CC(=O)OCCCN1c2ccccc2Nc2nnc(-c3ccccc3)cc21	PLCb3 inh 14 | PLCgamma1 ctr inactive | PLCbeta3 conf inactive
CCN(CC(=O)NCc1cccs1)S(=O)(=O)c1cc(NC(C)=O)ccc1OC	PLC-gamma1 inh 9.6 | PLCgamma1 ctr inactive | PLCbeta3 conf inactive

Assay outcomes: PubChem, The Scripps Research Institute Molecular Screening Center
